# Screens: PubChem, National Center for Advancing Translational Sciences (NCATS)
# RORg inh: inhibitors of mouse ROR gamma transcriptional activity. Drosophila S2 Gal4-RORgamma UAS-luciferase reporter, 20 h. Potency, µM (doses to about 53.6 µM), inactives show at the top dose activity change, negative = inhibition, hits mostly inhibitors. P51450. AID 2551. 310,000 compounds, 5.4% hits; also: nearly all actives have a fitted effect of over 60% in size
# Target sequence (P51450 whole entry, looked up, the tested form may be a part): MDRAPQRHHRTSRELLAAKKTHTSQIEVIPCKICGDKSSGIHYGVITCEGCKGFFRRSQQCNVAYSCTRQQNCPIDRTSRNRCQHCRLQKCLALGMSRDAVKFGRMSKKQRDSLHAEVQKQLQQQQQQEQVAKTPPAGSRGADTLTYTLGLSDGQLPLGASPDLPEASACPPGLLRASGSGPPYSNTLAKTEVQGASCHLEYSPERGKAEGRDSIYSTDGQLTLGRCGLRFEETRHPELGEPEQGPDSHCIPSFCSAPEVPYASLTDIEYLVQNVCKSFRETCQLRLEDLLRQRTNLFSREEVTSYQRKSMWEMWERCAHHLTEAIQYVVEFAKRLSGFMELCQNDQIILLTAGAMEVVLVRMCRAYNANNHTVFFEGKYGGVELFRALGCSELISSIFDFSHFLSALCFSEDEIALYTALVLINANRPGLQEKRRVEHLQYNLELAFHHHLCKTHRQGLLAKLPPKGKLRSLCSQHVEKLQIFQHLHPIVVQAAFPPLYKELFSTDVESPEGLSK
#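 Compounds are pin-transferred onto Drosophila Schneider cells expressing a copper-inducible Gal4–ROR gamma transactivation domain fusion. After 1 hr, copper sulfate is added to 700 uM final; luciferase is read 20 hr later.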
# Gal4-VP16 FLuc: Gal4-VP16 reporter inhibition counter-screen; Drosophila S2 Gal4-VP16 UAS-luciferase, luminescence, 20 h; Potency, µM (highest dose often 53.6 µM), without a hit: top-dose activity, negative = inhibition, most hits filed as inhibitors; 310,000 compounds, 3.5% hits; AID 2546;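 also: Gal4-VP16 expression switched on by copper sulfate through the metallothionein promoter; nearly all actives have a fitted effect of over 50% in size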
# KinaseGlo FLuc: counter-screen: inhibitors of Kinase-Glo firefly luciferase; Potency, µM (doses to about 38.3 µM), for the others: at the highest dose activity change, negative = inhibition, hits mostly inhibitors; 200,000 compounds, 0.28% hits; Kinase-Glo luciferase, ATP luminescence, 8 min; also: nearly all actives have a fitted effect of over 60% in size
#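 Recombinant Kinase-Glo luciferase, 10 uM ATP (linear range), luciferin; imidazole pH 7.2 / KCl / MgCl2 / Tween / BSA buffer; 8 min RT; luminescence.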
# Numbers without * were called inactive; ? = inconclusive; . = not tested or not shown; [ ] = another dose, or the depositor's remark. In the library only some 6.2% were active in any assay of this set; here they are far more common. Calls follow the shape of the dose curve; as a rule, active = well fitted curve in the direction sought with a large enough effect; inconclusive = small, poorly fitted or top-dose-only effect, or another doubt; inactive = no such curve, though single readings can be large; an effect the other way counts as inactive or inconclusive. % is scaled to controls: 0 for no effect and ±100 for the full control effect; potency is read from the fitted curve at half-maximal effect.
SMILES,RORg inh,Gal4-VP16 FLuc,KinaseGlo FLuc
COc1cc(C(=O)ONC(=O)c2ccc(OC(F)F)cc2)cc(OC)c1OC,-44%,?,.
CCCCn1c(=O)n(CC(=O)Nc2ccc(OC)c(Cl)c2)c(=O)c2c1nc(CO)n2CCC,-2%,-16%,4%
C=CCn1c(-c2cccc(Cl)c2)n[nH]c1=S,4µM*,7.1µM*,2%
COCCn1c(C)cc(C(=O)CSc2nnc(C)s2)c1C,0.71µM*,1µM*,10µM*
CCCC(NS(=O)(=O)c1ccc(-c2ccc(=O)[nH]n2)s1)c1cccs1 (stereo not given),-1%,2%,.
O=C(OCn1nnc2ccccc2c1=O)c1cc(-c2ccccc2)nc2ccccc12,4%,2%,0%
O=C(c1n[nH]c2ccccc12)N1CCN(c2ccc(F)cc2)CC1,10%,-11%,-1%
Cc1ccc(C)c(N2CCN(CCCNC(=O)Cn3cc4c(n3)CCC(C)C4)CC2)c1 (stereo not given),-32%,1%,1%
COc1ccc(OC)c2c(=S)c3ccccc3[nH]c12,-42%,-16%,-19%
Cc1ccccc1/C(N)=N/O,-27%,3%,2%
CC(C)(C)c1cc(C(=O)/C=C/c2ccc(C(=O)O)cc2)cc(C(C)(C)C)c1,7.1µM*,?,-4%
Cn1c(SCc2ccccc2Cl)nnc1-c1cnccn1,25%,9%,-2%
C=CCC(O)(C#Cc1ccccc1)c1ccccc1 (stereo not given),27%,5%,-2%
CCCCc1cc(=O)oc2cc(OCC(=O)NC3CCN(Cc4ccccc4)CC3)ccc12,-9%,-4%,.
COc1ccc(/C(C)=N/NC(=O)c2ccncc2)cc1,-18%,-8%,.
COc1cc(OC)cc(C(=O)NC(=S)N2CCCCCC2)c1,0.5µM*,1.1µM*,-2%
Nc1nc(-c2ccc(-c3ccccc3)cc2)cs1,?,22µM*,-17%
S=C(NCc1ccco1)N/N=C/c1ccncc1,16µM*,?,.
COc1ccc(/C=N\NC(=O)c2ccccc2OC)cc1COc1ccccc1C,?,-17%,.
CC1=CC(C)(C)Nc2ccc(OC(=O)CN3C(=O)CCC3=O)cc21,5.6µM*,7.1µM*,1%
COc1cc(/C=C(\C#N)c2ccccn2)ccc1OCc1ccccc1,?,-17%,-9%
CCOc1ccccc1NC(=O)c1nc[nH]c1C(=O)Nc1ccccc1OCC,2µM*,4µM*,-2%
O=C1C2C(C(=O)N1/N=C/c1ccc(N3CCCCC3)o1)C1C=CC2C12CC2 (stereo not given),-15%,3.2µM*,5%
C=Cc1c(C)/c2[n-]/c1=C\c1[n-]c(c(CC)c1C)/C=c1\[n-]c3c(c1C)C(=O)C(C(=O)[O-])C=3c1[n-]c(c(C)c1CCC(=O)[O-])\C=2.[Cu].[Na+].[Na+] (stereo not given),?,-15%,-29%
CN1CCN(C=Nc2nc3ccccc3nc2N2CCCC2)CC1,3%,8%,0%
SMILES,RORg inh,Gal4-VP16 FLuc,KinaseGlo FLuc
CCOC(=O)Cc1csc(NC(=S)NC(=O)c2ccc(C)cc2)n1,5µM*,8.9µM*,.
CCOC(=O)N1CCN(C(=O)c2ccc(-n3c(=S)[nH]c4ccccc4c3=O)cc2)CC1,27%,-4%,2%
Cc1ccccc1OCC(=O)N/N=C/c1ccncc1,7%,?,-4%
NNC(=O)c1cn2ccccc2n1,0%,-12%,-6%
Cc1[nH]n(-c2ccccc2)c(=O)c1C=Nc1ccc(S(=O)(=O)N=C(N)N)cc1,15%,-6%,.
Cc1ccccc1C(=O)NC(=S)NCCC1=CCCCC1,4µM*,16µM*,1%
CN(C)c1ccc(-c2cc(C3C4C=CCCC4(C)C(=O)N3Cc3ccccc3)ccc2F)cc1 (stereo not given),16%,-11%,.
NS(=O)(=O)c1ccc(CCNC(=O)c2cccc3ccccc23)cc1,-21%,6%,.
COC(=O)C1=C(C(=O)OC)[C@@H]2N(C)c3ccc(OC)cc3[C@@]23C[C@@H](C(=O)OC)N(S(=O)(=O)c2ccc(C(F)(F)F)cc2)C3=N1,.,.,-1%[7.66 µM]
Cc1ccc(NC2=CC(=O)C(=O)c3ccccc32)cc1,?,?,-17%
O=c1c2ccccc2c(C=NCc2ccccn2)c(O)n1-c1ccccc1,?,-16%,0%
C=CCn1c(-c2sccc2C)n[nH]c1=S,10µM*,?,0%
Cc1c(OC(C)C(=O)NCc2cccnc2)ccc2c3c(c(=O)oc12)CCCC3 (stereo not given),20%,-6%,.
N#Cc1ccc(OCC(=O)N/N=C/C2CC=CCC2)cc1 (stereo not given),2%,-2%,2%
Cc1nn2c(NC(C)C)c3c(nc2c1-c1ccccc1)CCC3,3.5µM*,10%,.
O=C(/C=C/c1ccc(Br)cc1)c1ccco1,?,11µM*,-5%
CCCn1c(Cc2ccccc2)n[nH]c1=S,16µM*,?,2%
CCN1CCN(C(=O)c2ccc(-c3nc4ccccc4s3)s2)CC1,16%,0%,-6%
O=C(Nc1ncnc2c1ncn2C1OC(COC(=O)c2ccccc2)C(F)C1O)c1ccccc1 (stereo not given),10µM*,11µM*,-2%
Cc1ccccc1OCC(=O)NC(=S)Nc1ccc(N2CCCC2)cc1,8.9µM*,8.9µM*,-2%
COc1ccc(CCNC(=O)CSc2nncs2)cc1,40%,-3%,2%
Cc1ccc(S(=O)(=O)/N=C2/C=C(C3C(=O)CC(C)(C)CC3=O)C(=O)c3ccccc32)cc1,11µM*,?,3%
CC(Cc1n[nH]c(=S)o1)c1ccccc1 (stereo not given),?,-2%,1%
COc1ccc(C2CC(c3ccccc3)Oc3cc(C)c(Cl)c(C)c32)cc1 (stereo not given),-7%,-2%,.
Cc1onc(-c2c(Cl)cccc2Cl)c1C(=O)NC(=S)N1CCOCC1,0.16µM*,0.71µM*,.
SMILES,RORg inh,Gal4-VP16 FLuc,KinaseGlo FLuc
Cc1ccc(-n2c(C)c3c(C)nnc(C)c3c2C)cc1C,?,-22%,16%
Cc1[nH]c2ccccc2c1/C=C/C(=O)c1ccncc1,12%,-18%,.
O=C(Nc1nc(-c2cc(F)ccc2F)cs1)c1ccccn1,0.1µM*,1.3µM*,3%
COC(=O)c1ccc(C2c3[nH]c4ccccc4c3C[C@H]3C(=O)N(C4CCN(Cc5ccccc5)CC4)CC(=O)N23)cc1 (stereo not given in full),34%,-11%,.
COc1ccc2nc(C)cc(Nc3ccc(C)cc3)c2c1,8%,0%,.
NC(=O)c1nn(-c2ccccc2)nc1NC(=O)CN1CCOCC1,2%,2%,.
Cc1onc(-c2c(Cl)cccc2Cl)c1NC(=O)NN(C)c1ccc([N+](=O)[O-])cn1,78%,-1%,.
Cc1cccc(N2C(=O)c3cccc4c(N5CCCCC5)c([N+](=O)[O-])cc(c34)C2=O)c1C,-13%,-11%,-4%
CCc1ccc(CN(C)Cc2nc(Cc3ccc(OC)c(OC)c3)no2)nc1,10µM*,-5%,.
Cc1cccc(N2CCN(C(=O)CCS(=O)(=O)c3ccc4c(c3)NC(=O)CO4)CC2)c1C,10%,2%,.
COc1ccc(/C=C2/SC(=S)N(CCCC(=O)Nc3ccccc3C(=O)O)C2=O)cc1,1.4µM*,3.5µM*,.
N#CCCn1cc(CNCc2ccccc2)c(-c2cccc([N+](=O)[O-])c2)n1,-4%,-13%,-5%
O=S(=O)(Nc1ccncc1)c1cc(Cl)c(Cl)cc1Cl,?,3%,.
CC1=NN(C(=O)c2nn(C)cc2Br)C(O)(C(F)(F)F)C1 (stereo not given),4µM*,11µM*,3%
